Results taken from paper PMC10668032, “Altered binding affinity of SIX1-Q177R correlates with enhanced WNT5A and WNT pathway effector expression in Wilms tumor”.
In all, about 33,000 sequences were measured (“e-score”: median about -0.05, highest 2% from about 0.38 on). This is one part of a sample in which the highest values are shown more often than they occur.

These sequences were tested against T1, SIX1-Q177R homeodomain (human, UniProt Q15475 108-198, Q177R) (assay: universal protein binding microarray; Universal all-10-mer PBM (8x60K, AMADID 030236), 300 nM GST-tagged protein, Alexa Fluor 488 anti-GST; buffer, salt, pH and temperature not stated (as in Berger); high values mean tight binding). Details: protein: ivt; tags: N-terminal GST; dsDNA, one strand shown.
T1 sequence: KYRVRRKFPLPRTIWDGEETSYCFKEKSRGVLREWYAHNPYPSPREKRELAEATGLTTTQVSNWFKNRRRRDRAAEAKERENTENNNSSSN
Summary of the method: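 Binding of GST-tagged homeodomains is given as 8-mer E-scores from the Universal PBM Analysis Suite. The proteins were produced by in vitro transcription/translation, quantified by anti-GST western blot against a recombinant GST standard curve, and applied in duplicate at 300 nM final concentration to universal 'all 10-mer' protein binding microarrays (8×60K format).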
Sequence AACACGTA has a binding signal of 0.343 ± 0.0046 E-score. ATCAGGTG was tested, and the binding signal was 0.224 ± 0.00902 E-score. Sequence AAACCCTA has a binding signal of 0.157 ± 0.0426 E-score. Sequence ATTCGACA has a binding signal of 0.163 ± 0.00531 E-score. Sequence AGGGTATA has a binding signal of 0.199 ± 0.0079 E-score. GAGGTGTA gave a binding signal of 0.466 ± 0.00775 E-score. GCGGGTAA showed a binding signal of 0.164 ± 0.019 E-score. ACAGTGTA gave a binding signal of 0.381 ± 0.0259 E-score. CACACCTC gave a binding signal of 0.403 ± 0.00914 E-score. CTGGTACA was tested, and the binding signal was 0.21 ± 0.0391 E-score. AGCACGGG was tested, and the binding signal was 0.155 ± 0.00564 E-score. ACACTTCA gave a binding signal of 0.313 ± 0.047 E-score. CAAGGACA showed a binding signal of 0.194 ± 0.0363 E-score. CCGGATCG showed a binding signal of 0.199 ± 0.0134 E-score. CGTGTGGC showed a binding signal of 0.181 ± 0.00793 E-score. Work on ACCCAAGT yielded a binding signal of 0.157 ± 0.00998 E-score. For CATGGTGG, the binding signal was 0.192 ± 0.00214 E-score. Work on ACCCGACG yielded a binding signal of 0.208 ± 0.0142 E-score. In the case of TCGACACA, the binding signal is reported as 0.188 ± 0.0429 E-score. TGACGACA showed a binding signal of 0.212 ± 0.00725 E-score. In the case of TACGGACA, the binding signal is reported as 0.168 ± 0.019 E-score. With GAACACCA the binding signal was 0.4685 ± 0.000778 E-score. In the case of CGACACCG, the binding signal is reported as 0.4907 ± 0.00417 E-score. CGACGCGA gave a binding signal of 0.151 ± 0.0242 E-score. GACACAGC was tested, and the binding signal was 0.17 ± 0.0393 E-score. CGCGACAC was tested, and the binding signal was 0.4355 ± 0.00314 E-score. CCGTACAC was tested, and the binding signal was 0.418 ± 0.00993 E-score. In the case of AAGGGGGT, the binding signal is reported as 0.293 ± 0.0313 E-score. With GTAACAGA the binding signal was 0.16 ± 0.00854 E-score. For ACACTGGC, the binding signal was 0.379 ± 0.00546 E-score. For GCGTGCTA, the binding signal was 0.151 ± 0.031 E-score. TACACCTA showed a binding signal of 0.47 ± 0.00841 E-score. Work on ACCTGGGA yielded a binding signal of 0.186 ± 0.00272 E-score. GGGGTAAA was tested, and the binding signal was 0.29 ± 0.0101 E-score. For ACCCGGCG, the binding signal was 0.235 ± 0.0231 E-score. Sequence CACCCTTA has a binding signal of 0.263 ± 0.0167 E-score. CCGTGTAC gave a binding signal of 0.4382 ± 0.00199 E-score. Work on GACTACAC yielded a binding signal of 0.428 ± 0.0046 E-score. For GATTGAAC, the binding signal was 0.162 ± 0.0507 E-score. For CACAACTG, the binding signal was 0.1786 ± 0.00129 E-score. CTTTTACA showed a binding signal of 0.17 ± 0.0837 E-score. Work on ACTGGATC yielded a binding signal of 0.155 ± 0.0197 E-score. For ACTTTACA, the binding signal was 0.228 ± 0.0604 E-score. GTATGACA was tested, and the binding signal was 0.257 ± 0.00319 E-score. For GAGGTACA, the binding signal was 0.252 ± 0.0061 E-score. In the case of CCAAGCCC, the binding signal is reported as 0.155 ± 0.0141 E-score. For AAACACCT, the binding signal was 0.419 ± 0.00791 E-score. For GTATTCTA, the binding signal was 0.1741 ± 0.00132 E-score. ACTATGTG gave a binding signal of 0.17 ± 0.0249 E-score. ACCCTGGG gave a binding signal of 0.238 ± 0.00896 E-score. CCCGGGAG showed a binding signal of 0.189 ± 0.00274 E-score. AGTGTTAT gave a binding signal of 0.395 ± 0.041 E-score. In the case of GTACTCCA, the binding signal is reported as 0.178 ± 0.0308 E-score. Sequence ATGGTATC has a binding signal of 0.3344 ± 0.0022 E-score. Work on AAACACAC yielded a binding signal of 0.344 ± 0.0104 E-score. TGTCGACA gave a binding signal of 0.25 ± 0.0489 E-score. Work on CTACCCCC yielded a binding signal of 0.268 ± 0.0213 E-score. ACACGCAT showed a binding signal of 0.383 ± 0.00385 E-score. In the case of AACACGTG, the binding signal is reported as 0.371 ± 0.00902 E-score. In the case of CACCTAGG, the binding signal is reported as 0.225 ± 0.0248 E-score. CACCCAAC gave a binding signal of 0.301 ± 0.0371 E-score. For ACACCCCG, the binding signal was 0.466 ± 0.00875 E-score. Sequence GGAGGGGA has a binding signal of 0.158 ± 0.02 E-score. CACGGGCG gave a binding signal of 0.204 ± 0.0346 E-score. Sequence ATGACACA has a binding signal of 0.275 ± 0.0196 E-score. With CCGGGTAG the binding signal was 0.169 ± 0.0152 E-score. Sequence AATAGTGT has a binding signal of 0.355 ± 0.0289 E-score. GTGTTCAA gave a binding signal of 0.3855 ± 0.00337 E-score. GGGATCAC was tested, and the binding signal was 0.2771 ± 0.000933 E-score. CACACCGG was tested, and the binding signal was 0.418 ± 0.0186 E-score. Work on TCGTGTCA yielded a binding signal of 0.4434 ± 0.00419 E-score. ACCCCGTG was tested, and the binding signal was 0.356 ± 0.0239 E-score. With AACACGCC the binding signal was 0.366 ± 0.013 E-score. CACAACAA gave a binding signal of 0.168 ± 0.00449 E-score. CCCCCGCA showed a binding signal of 0.218 ± 0.0293 E-score. AACGGGGT was tested, and the binding signal was 0.205 ± 0.0313 E-score. For CCACTTCC, the binding signal was 0.16 ± 0.0569 E-score. For GATAATAC, the binding signal was 0.1568 ± 0.000269 E-score. Work on ACCCCGCC yielded a binding signal of 0.271 ± 0.018 E-score. Work on CACCTATA yielded a binding signal of 0.301 ± 0.00719 E-score. ATCGTGTA showed a binding signal of 0.403 ± 0.0236 E-score. AATATACA was tested, and the binding signal was 0.18 ± 0.0323 E-score. ACCCCACT was tested, and the binding signal was 0.207 ± 0.00426 E-score. CCTCACAC gave a binding signal of 0.279 ± 0.0153 E-score. With CACTCACA the binding signal was 0.228 ± 0.0123 E-score. For GCGTATAC, the binding signal was 0.158 ± 0.00385 E-score. For ATACCCAG, the binding signal was 0.274 ± 0.0157 E-score.
